Most compounds without a hit are left out; they make up all but 2.8% or so of the library.
MsrA inh – inhibits bovine methionine sulfoxide reductase A; purified bovine MsrA, absorbance read-out; inhibition, % at 15.5 µM; 360,000 compounds, 0.75% hits; in the data active means inhibition above about 4.5%;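 further: 0% = vehicle wells with enzyme and 100% = reference inhibitor wells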
sPLA2-III inh – Inhibits HGIII-sPLA2 liposome hydrolysis, primary screen | Q9NZ20 | QFRET BODIPY PC-A2 liposome hydrolysis, fluorescence | inhibition, % at 12.2 µM | 370,000 compounds, 0.56% hits | AID 743126;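 active means inhibition above mean plus 3 SD of compounds lying within the high and low control bounds, cut at about 19% in these data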;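 further: 0% = median of test compound wells and 100% = no enzyme DMSO wells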
Target sequence (Q9NZ20 whole entry, looked up): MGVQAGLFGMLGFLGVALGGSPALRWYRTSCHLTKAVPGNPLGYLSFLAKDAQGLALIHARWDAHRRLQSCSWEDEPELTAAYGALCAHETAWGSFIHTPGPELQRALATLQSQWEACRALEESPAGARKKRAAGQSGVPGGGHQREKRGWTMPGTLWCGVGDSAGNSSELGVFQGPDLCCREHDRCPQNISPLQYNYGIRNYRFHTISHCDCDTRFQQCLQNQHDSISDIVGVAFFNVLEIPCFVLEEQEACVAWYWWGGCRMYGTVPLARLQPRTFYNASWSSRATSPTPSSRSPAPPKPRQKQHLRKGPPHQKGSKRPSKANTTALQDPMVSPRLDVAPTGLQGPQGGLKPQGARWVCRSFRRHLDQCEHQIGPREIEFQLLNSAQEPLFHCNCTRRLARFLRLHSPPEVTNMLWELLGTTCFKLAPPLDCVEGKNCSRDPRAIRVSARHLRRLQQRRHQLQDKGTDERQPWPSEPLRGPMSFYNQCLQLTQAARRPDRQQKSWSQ
rCAG binder – r(CAG) repeat RNA binding | TO-PRO-1 dye displacement fluorescence | inhibition, % at 3 µM | 370,000 compounds, 1.3% hits | AID 651821;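 active means inhibition above the plate cutoff, the mean of all test compounds on that plate plus 3 SD, cut at about 35% in these data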;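 further: 0% = DMSO alone and 100% = 100 µM mitoxantrone as full dye displacement; higher means more dye released from RNA so lower well fluorescence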
bovine MsrA act – activates bovine MsrA enzyme | purified bovine MsrA, absorbance read-out | activation, % at 10.6 µM | 360,000 compounds, 0.3% hits | AID 602163; in the data active means activation above about 7.5%;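 further: 0% = vehicle and 100% = reference activator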
hGIII sPLA2 conf – human GIII-sPLA2 inhibition, confirmation | recombinant hGIII-sPLA2, BODIPY PC-A2 QFRET fluorescence | 2,000 compounds, 34% hits | shares compounds with sPLA2-III inh | inhibition, % at 12.2 µM;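 active means mean inhibition across triplicates above the hit cutoff set in the earlier primary screen, cut at about 19% in these data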;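 further: 0% = enzyme with DMSO and 100% = DMSO wells lacking enzyme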
535nm interf – optically interferes with 535nm fluorescence in sPLA2 counter-screen; BODIPY FL product fluorescence interference, QFRET; shares compounds with sPLA2-III inh; 2,000 compounds, 8.5% hits; inhibition, % at 12.2 µM;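 active means average inhibition above the solvent-only control mean plus 3 SD, cut at about 6% in these data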;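 further: 0% = DMSO with substrate plus product and 100% = DMSO with substrate alone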
535nm interf DR – 535nm optical interference dose response, HGIII-sPLA2 counter-screen | shares compounds with sPLA2-III inh | BODIPY FL product fluorescence interference, cell-free | IC50, µM | 240 tested, under 10 active | AID 743455;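 active means IC50 at or below 10 µM; inactive means IC50 above 10 µM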
Numbers without * were called inactive; · = no result given.

SMILES	MsrA inh	sPLA2-III inh	rCAG binder	bovine MsrA act	hGIII sPLA2 conf	535nm interf	others
CCOc1ccc2c(c1)-c1c(ssc1=S)C(C)(C)N2C	2	36*	6	0	46*	14*
O=C(N/N=C/c1ccccc1Cl)c1[nH]c2ccc(Br)cc2c1-c1ccccc1	2	4	2	-4	·	·
CCCc1nnc(SCC(=O)N2CCCC(C)C2)n1CCCOC (stereo not drawn)	1	4	-3	-4	·	·
NNc1nc(-c2ccccc2)c2cc(Cl)ccc2n1	1	19*	9	-1	26*	4
CCCCC(=O)Nc1ccc(C(=O)NNC(=S)NC(=O)c2cccs2)cc1	3	24*	28	0	28*	-28	535nm interf DR=>122
CCn1c(-c2cccc(Br)c2)n[nH]c1=S	0	23*	-2	-7	34*	-3	535nm interf DR=>122
Cc1n[nH]c(=O)nc1NCc1ccccc1Cl	-1	10	3	-2	·	·
Cc1ccc(S(=O)(=O)N2[C@@H](c3ccc(Br)cc3)C(C(=O)O)=CC[C@H]2c2cccc(Cl)c2)cc1	-1	-4	14	-9	·	·
Cc1cc(C)c(C)c(N=Nc2nc3ccccc3n2C)c1C	2	21*	-1	-9	39*	-3	535nm interf DR=>122
O=C(CNc1ccc(Cl)cc1)NNC(=S)NCc1ccccc1	0	25*	5	-1	38*	4	535nm interf DR=>122
COc1cc(/C=N/n2c(COc3ccccc3)n[nH]c2=S)cc(OC)c1OC(C)=O	0	24*	28	1	17	-2
Cc1ccc(C(=O)Nc2sc(C)c(C)c2C(=O)c2ccccc2)cc1	1	23*	3	-1	-4	-6
Cc1cc(C(=O)NNC(=S)NC2CCCCC2)cs1	1	25*	-1	0	37*	2	535nm interf DR=>122
Cc1cc2c(cc1C)N(C(=O)CSc1nncn1C)C(C)(C)c1ssc(=S)c1-2	1	34*	-2	-3	12	-23
Cc1ccc(/C=N/NC(=O)CSc2nc3ccccc3c(=O)n2-c2ccccc2)s1	1	19*	0	-2	3	2
CCOc1ccc(NC(=O)/C=C/c2ccc(OC)cc2)c([N+](=O)[O-])c1	1	26*	1	0	-2	-5
O=C(/C=C/c1ccco1)Nc1scc(-c2ccccc2)c1C(=O)O	4	-4	31	-6	·	·
COc1ccc(N/N=C/c2c(C(=O)O)ccc3ccccc23)cc1	2	19*	22	-2	11	-6
CCC(=O)N(CC(=O)Nc1sc(C)c(C)c1C(N)=O)C1CCCCC1	0	19*	-5	-2	-4	-3
CC(=O)OCC1OC(n2cc(F)c(=O)[nH]c2=O)C(OC(C)=O)C1OC(C)=O (stereo not drawn)	0	19*	-1	1	1	-7
CC(=O)Nc1ccc(SC[C@H](Cc2ccccc2)N2CC[C@@H](C(C)(C)C)CCC2=O)cc1	1	-8	2	-4	·	·
O=S1(=O)CCC(SCc2nc3sccn3c2Br)C1 (stereo not drawn)	0	0	2	-1	·	·
O=C(c1ccc([N+](=O)[O-])cc1)N1CCc2ccccc21	0	1	-2	0	·	·
Cc1ccn(C(=O)c2ccc(NC(=O)CC(C)C)cc2)n1	0	19*	0	-11	3	-1
O=C1S/C(=C\c2cccs2)C(=O)N1c1ccc(O)cc1	4	-9	6	-5	·	·
SMILES	MsrA inh	sPLA2-III inh	rCAG binder	bovine MsrA act	hGIII sPLA2 conf	535nm interf	others
COc1ccc(NC(=O)CSc2ccc(-c3ccccn3)nn2)cc1OC	0	19*	-2	-2	-1	-27
COc1ccc(O)c(/C=N/NC(=O)c2c(C)nnn2-c2nonc2N)c1	2	1	2	1	·	·
Cc1ccc(C2C(C#N)=C(N)Oc3cc4c(cc32)OCO4)cc1 (stereo not drawn)	0	-12	7	-3	·	·
Cc1nnc(SCC(=O)NCC2CCCCC2)n(N)c1=O	0	7	-1	-4	·	·
N#CCC[C@H]1CC[C@]2(CCCN(C(=O)c3ccccc3)C2)O1	·	19*	2	·	0	-3
COc1ccc(NC(=O)/C(C#N)=C\c2ccc(-c3cccc(C(=O)O)c3C)o2)cc1	3	2	25	-4	·	·
N=C1C(c2nc3ccccc3[nH]2)=C(O)CN1c1ccccc1	-1	22*	3	-3	14	-5
Cc1ccc(C(=O)Nc2nc(-c3ccccn3)cs2)s1	2	7	6	-3	·	·
COC(=O)C1=C(C)Nc2nnnn2C1c1cc(OC)ccc1OC (stereo not drawn)	0	9	-6	-2	·	·
COc1cc(NC(=O)c2ccc(S(=O)(=O)N(C)c3ccccc3)cc2)cc(OC)c1	0	-13	9	-2	·	·
CS(=O)(=O)Oc1ccc(/C=N/NC(=O)c2ccncc2)cc1	2	19*	1	0	5	-3
Cc1cc(S(=O)(=O)N(Cc2ccccc2Cl)c2ccc3c(c2)CCC3)ccc1-n1cnnn1	-1	20*	2	-2	-13	-19
Cc1ccc(S(=O)(=O)NC(=O)C2(C)CCN2C(=O)COc2ccc(Cl)cc2)nc1 (stereo not drawn)	-1	17	3	-1	·	·
N=C(N)SCc1ccccc1Cl	0	34*	-2	-1	11	-6
Cc1ccc(-n2ncc3c2CC(C)(C)CC3NC(=O)CCCN2CCCCC2=O)cc1 (stereo not drawn)	-1	-2	-8	-9	·	·
Cc1ccccc1Cn1c2ccccc2c2cnn(CC(=O)NCc3ccccn3)c(=O)c21	2	-1	0	-4	·	·
COc1ccc(C(=O)N/N=C/c2cc3ccccc3[nH]c2=S)cc1	1	44*	13	-2	35*	10*
COc1cc2c3c(c1)C(C)CC(C)(C)N3C(=O)C2=O (stereo not drawn)	0	24*	-2	-3	13	4
Cc1onc(-c2ccccc2)c1-c1n[nH]c(=S)n1-c1ccccc1Cl	0	19*	10	4	23*	-1
COc1ccccc1/C=C/C=N/NC(=O)c1ccccn1	4.6*	20*	0	-6	6	-8
O=C(NNC(=S)Nc1ccc(Br)cc1)c1cccnc1	2	19*	2	-1	31*	-1	535nm interf DR=>122
C/C(=N/NC(=O)c1ccc2c(c1)OCCO2)c1ccc([N+](=O)[O-])cc1	-1	23*	-2	-4	-3	-8
Cc1ccc2nc(-c3ccccn3)c(Nc3ccccc3C)n2c1	0	27*	-3	-3	24*	-18
CCN(CC)c1ccc(N=Nc2nn(C)c(C)c2[N+](=O)[O-])cc1	0	23*	9	-3	39*	4	535nm interf DR=>122
CCOc1ccc(S(=O)(=O)N2CCN(C(=O)c3cccnc3)CC2)cc1	-1	1	-1	-1	·	·
CCc1nnc(NS(=O)(=O)c2ccc(NC(=O)c3ccco3)cc2)s1	1	-4	8	-11	·	·
